{
  "source": "PubChem BioAssay AID504433",
  "about": "(National Center for Advancing Translational Sciences (NCATS), 2011)",
  "note": "Several values for one entry are separate records, joined by “and”; a condition that tells them apart may be missing. Equal values may be shown once. Results filed as inconclusive are left out. Activity calls are given as the source filed them. The call rests on the fitted dose curve; in most records, active means well fitted inhibition curve with a large enough effect; inconclusive means small, poorly fitted or top-dose-only effect; inactive means flat fitted curve, though single readings scatter.",
  "data": [
    {"assay": "Secondary Assay for lipid storage modulators: Cytotoxcity for probe SAR round 2", "settings": "Drosophila S3 cells viability, CellTiter-Glo ATP luminescence, 24 h; series mostly up to 46.1 µM; activity change, negative = cytotoxicity: at the top concentration", "from_the_text": "NIH Molecular Libraries Probe Production Centers Network [MLPCN] NIH Chemical Genomics Center [NCGC] MLPCN Grant: 1 R03 MH085686-01 Assay Submitter (PI): Beller, Mathias; Max-Planck-Institut fur Biophysikalische Chemie, Germany. NCGC Assay Overview: Storing lipids as a reservoir for energy or the anabolism of elementary metabolites is a common feature of probably all cells and is conserved from bacteria to humans. The universal cellular lipid storage organelle is the so-called lipid storage droplet (LD). Although ubiquitous, LDs share a simple structure composed of a hydrophobic core that harbors the storage lipids, which is shielded by a droplet-specific phospholipid monolayer to which proteins are attached. The current model of LD biogenesis involves an incorporation of the lipid core into the membrane leaflets of the endoplasmic reticulum (ER) followed by a subsequent budding-like maturation of a LD, which ultimately pinches off. Once released, LD volume can increase by localized lipogenesis or fusion of existing droplet. Storage lipids are re-mobilized enzymatically by lipase activity. Lipase regulation in the adipocyte is heavily studied and involves multiple components including catecholamine signaling, the LD-associated proteins Perilipin and comparative gene identification (CGI-58) and at least two lipases named hormone sensitive lipase (HSL) and adipocyte triglyceride lipase (ATGL). LD regulation outside of the adipocyte is poorly understood and only few components are known. However, there is an urgent need to learn more about ectopic fat depots as mislocalized storage of lipids, for example in the liver or muscle, is an eminent health problem associated with insulin resistance or the metabolic syndrome. We developed a laser-scanning cytometer assay to enable 1,536-well screening and combined the results of the small molecules screen with an RNAi database based on lipid storage. The compound was tested here for cytotoxcity using CellTiter-Glo.\nAssay Protocol Summary: Cytotoxcity assay was performed with embryonic Drosophila S3 cells (Bloomington Drosophila Genomics Resource Center [DGRC]). We dispensed 4 uL of cells at 1.25 x 10^6 cells/mL into Greiner solid white 1,536-well plates with a bottle-valve solenoid-based dispenser (Aurora) to obtain 5,000 cells/well. A total of 23 nL of compound solution of different concentrations were transferred to the assay plates using a Kalypsys pin tool equipped with a 1,536-pin array containing 10-nL slotted pins (FP1S10, 0.457-mm diameter, 50.8 mm long; V&P Scientific). One microliter of oleic acid (400 uM) was added, and the plate was lidded with stainless steel rubber gasket lined lids containing pinholes. After 24 hrs of incubation at 24 degrees Celsius and 95% humidity, 4 uL of CellTiter-Glo (Promega) was added to the wells. Luminescence was detected on the Perkin Elmer ViewLux.", "values": [
      {"smiles": "CCOC(=O)C1CCN(C(=O)C(C)(C)NC(=O)Nc2ccc(C#N)cc2)CC1", "activity change, negative = cytotoxicity": "-23.1% (inactive)"},
      {"smiles": "O=C(N[C@H]1CCCc2c1cnn2-c1ccc(F)cc1F)c1ccccn1", "activity change, negative = cytotoxicity": "-19.2% (inactive)"},
      {"smiles": "O=C(NC1CCCc2c1cnn2-c1ccc(F)cc1F)c1ccccc1", "note": "(configuration not stated)", "Potency": "4.99 µM (active)"},
      {"smiles": "CCOC(=O)C1CCN(C(=O)C(C)(C)NC(=O)Nc2ccc(CN3CCOCC3)cc2)CC1", "activity change, negative = cytotoxicity": "-4.86% (inactive)"},
      {"smiles": "CCNC(=O)C1CCN(C(=O)C(C)(C)NC(=O)Nc2ccccc2Cl)CC1", "activity change, negative = cytotoxicity": "-13.9% (inactive)"},
      {"smiles": "CCOC(=O)C1CCN(C(=O)C(C)(C)NC(=O)Nc2cccc(-c3csc(C)n3)c2)CC1", "activity change, negative = cytotoxicity": "-12.3% (inactive)"},
      {"smiles": "CCOC(=O)C1CCN(C(=O)C(C)(C)NC(=O)Nc2cccc(OC)c2)CC1", "activity change, negative = cytotoxicity": "-15.5% (inactive)"},
      {"smiles": "CCOC(=O)C1CCN(C(=O)C(C)(C)NC(=O)Nc2ccc(N(C)C)cc2)CC1", "activity change, negative = cytotoxicity": "-8.42% (inactive)"},
      {"smiles": "CCN(CC)C(=O)C1CCN(C(=O)C(C)(C)NC(=O)Nc2ccccc2Cl)CC1", "activity change, negative = cytotoxicity": "-15.3% (inactive)"},
      {"smiles": "CCOC(=O)C1CCN(C(=O)C(C)(C)NC(=O)Nc2ccc(OC)c(Cl)c2)CC1", "activity change, negative = cytotoxicity": "-11.8% (inactive)"},
      {"smiles": "CCOC(=O)C1CCN(C(=O)C(C)(C)NC(=O)Nc2ccc3ccccc3c2)CC1", "activity change, negative = cytotoxicity": "-17.5% (inactive)"},
      {"smiles": "CCOC(=O)C1CCN(C(=O)C(C)(C)NC(=O)Nc2ccc3c(c2)CCC3)CC1", "activity change, negative = cytotoxicity": "-14.7% (inactive)"},
      {"smiles": "CCOC(=O)C1CCN(C(=O)C(C)(C)NC(=O)Nc2ccc(N)cc2)CC1", "activity change, negative = cytotoxicity": "-12% (inactive)"},
      {"smiles": "O=C(NC1CCCc2c1cnn2-c1ccc(F)cc1F)c1cccs1", "note": "(configuration not stated)", "Potency": "5.6 µM (active)"},
      {"smiles": "CCOC(=O)C1CCN(C(=O)C(C)(C)NC(=O)Nc2ccccc2Cl)CC1", "activity change, negative = cytotoxicity": "-19% (inactive)"},
      {"smiles": "CC(C)(C)OC(=O)NCCOCCOCCOc1ccc(-n2ncc3c2CCCC3NC(=O)c2ccccn2)cc1", "note": "(configuration not stated)", "Potency": "3.15 µM (active)"},
      {"smiles": "CCOC(=O)C1CCN(C(=O)C(C)(C)NC(=O)Nc2ccc(F)c(F)c2)CC1", "activity change, negative = cytotoxicity": "-14.3% (inactive)"},
      {"smiles": "CCOC(=O)C1CCN(C(=O)C(C)(C)NC(=O)Nc2ccc(Cl)cc2Cl)CC1", "activity change, negative = cytotoxicity": "-16.8% (inactive)"},
      {"smiles": "O=C(NC1CCCc2c1cnn2-c1ccc(F)cc1F)c1ccccn1", "note": "(configuration not stated)", "Potency": "7.05 µM (active) and 11.2 µM (active)"},
      {"smiles": "CCOC(=O)C1CCN(C(=O)C(C)(C)NC(=O)Nc2cccc(C(=O)OC)c2)CC1", "activity change, negative = cytotoxicity": "-4.92% (inactive)"},
      {"smiles": "CC(C)(C)OC(=O)NCCOCCOCCOc1cccc(-n2ncc3c2CCCC3NC(=O)c2ccccn2)c1", "note": "(configuration not stated)", "Potency": "5.6 µM (active)"},
      {"smiles": "CC(C)(NC(=O)Nc1ccccc1Cl)C(=O)N1CCC(C(=O)O)CC1", "activity change, negative = cytotoxicity": "-14.9% (inactive)"}
    ]}
  ]
}
